# Compounds with a hit are over-represented: about 6.7% of the library has one in this group of screens.
# Pf Dd2 inh = blocks growth of Plasmodium falciparum Dd2 parasites. 2.3% of 94,000 active. AID 1159554. P. falciparum Dd2 growth, SYBR Green, 72 h; hits give low values. activity change, % at 10 µM; in the data active means activity change below about -80%; inconclusive means no clear call, values can overlap the other calls
# T cruzi growth-1 = blocks T. cruzi growth in NIH3T3 culture. AID 624255. inhibition, % at 8.34 µM. T. cruzi beta-gal in NIH3T3, GalScreen luminescence, 90 h. 5.9% of 77,000 active;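 active means mean inhibition above about 93%, with at least 55% of replicates each passing it, limit read from the data, passing the limit was not always enough; inconclusive means only one of those two conditions holds; inactive means neither condition holds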
# C diff growth = inhibitors of Clostridium difficile growth; Clostridium difficile clinical isolate growth, OD600, 24 h; hits give low values; growth activity, negative = inhibition, % at 16 µg/mL (by protocol); 0.25% of 86,000 active;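 active means mean growth activity at or below -80% and every replicate also at or below -80%; inconclusive means mean at or below -80% but some replicate above -80%; inactive means mean growth activity above -80%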
# T cruzi growth-2 = blocks T. cruzi growth in NIH3T3 host cells; 72% of 5,600 active; inhibition, % at 8.35 µM; shares compounds with T cruzi growth-1; AID 651739; T. cruzi beta-gal in NIH3T3, GalScreen luminescence, 90 h;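 active means mean replicate inhibition above about 95% and at least 55% of replicates individually reaching it, limit read from the data; inconclusive means only one of the two criteria is met; inactive means neither criterion is met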
# T cruzi growth-3 = inhibitors of T. cruzi proliferation. shares compounds with T cruzi growth-1. T. cruzi beta-gal in NIH3T3, GalScreen luminescence, 90 h. inhibition, % at 2.09 µM. 21% of 5,600 active. AID 651740;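 active means mean inhibition above about 95%, with at least 55% of replicates also reaching it, limit read from the data; inconclusive means meets just one of the two conditions; inactive means meets neither condition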
# NIH3T3 tox = NIH/3T3 (mouse) viability loss; shares compounds with T cruzi growth-1; NIH/3T3 viability, CellTiter-Glo ATP luminescence, 90 h; cytotoxicity (signal decrease), % at 8.35 µM; 14% of 5,600 active; AID 651742;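 active means mean signal decrease across replicates above about 35% based on untreated-well scatter, with enough replicates individually passing, limit read from the data; inconclusive means no rule stated though some were filed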
# 3T3 cytotox 2 = NIH/3T3 (mouse) viability loss; 56% of 5,600 active; inhibition, % at 24.9 µM; shares compounds with T cruzi growth-1; NIH/3T3 viability, CellTiter-Glo ATP luminescence, 90 h; AID 651744;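 active means mean loss of cell viability signal at or above a set limit, and enough replicates individually reaching it; inconclusive means meets only the mean limit or only the replicate share; inactive means meets neither condition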
# A number is an active result; . = inactive; ? = inconclusive; / = not tested or not shown.
SMILES,Pf Dd2 inh,T cruzi growth-1,C diff growth,T cruzi growth-2,T cruzi growth-3,NIH3T3 tox,3T3 cytotox 2
C[C@@H]1CN([C@@H](C)CO)C(=O)c2cc(C3=CCCCC3)cnc2O[C@H]1CN(C)Cc1cccc(F)c1,.,115,.,105,.,.,105
O=C(NCC[C@@H]1CC[C@H](NC(=O)C2CCCC2)[C@H](CO)O1)c1cc(Cl)cc(Cl)c1,.,/,.,/,/,/,/
C[C@H](CO)N1C[C@H](C)[C@@H](CN(C)C(=O)CCN2CCCCC2)Oc2ncc(C#Cc3ccccc3)cc2C1=O,.,.,.,/,/,/,/
COc1ccc(NC(=O)N2CCCCN3[C@@H](CO)[C@H](c4ccc(-c5ccccc5C)cc4)[C@@H]3C2)cc1,.,102.3,.,101.2,.,.,103.7
CCNC(=O)[C@@H]1[C@@H](CO)[C@@H]2Cn3c(ccc(-c4ccccc4OC)c3=O)[C@@H]2N1S(C)(=O)=O,.,111,.,.,.,.,.
CN(C)CC(=O)N1[C@H](C(=O)NC2CCC2)[C@@H](CO)[C@@H]2Cn3c(ccc(-c4cccc(F)c4)c3=O)[C@@H]21,.,.,.,/,/,/,/
C[C@@H]1CCCCO[C@@H](CN(C)CC2CCCCC2)[C@H](C)CN([C@H](C)CO)C(=O)c2cc(NC(=O)c3ccccc3)ccc2O1,.,117,.,112,?,.,105
CCCC(=O)Nc1ccc2c(c1)OC[C@H](C)N(Cc1ccc(F)cc1)C[C@@H](C)[C@H](OC)CN(C)C2=O,.,?,/,/,/,/,/
C[C@@H]1CCCCO[C@@H](CN(C)C(=O)C2CCCCC2)[C@@H](C)CN([C@@H](C)CO)C(=O)c2cc(N(C)C)ccc2O1,.,.,.,/,/,/,/
C[C@@H]1CN([C@@H](C)CO)C(=O)c2cc(NC(=O)NC3CCCCC3)ccc2O[C@H]1CN(C)C(=O)Nc1ccccc1,.,.,.,/,/,/,/
C[C@@H]1CN([C@H](C)CO)S(=O)(=O)c2ccc(C#Cc3ccccc3F)cc2O[C@@H]1CN(C)C(=O)Cc1ccncc1,.,/,.,/,/,/,/
C[C@H]1CN([C@@H](C)CO)C(=O)c2cc(/C=C/c3ccccc3)cnc2O[C@@H]1CN(C)Cc1ccccc1F,.,112,.,111,.,.,105
C[C@@H]1CCCCO[C@H](CN(C)C(=O)Nc2ccc(C(F)(F)F)cc2)[C@@H](C)CN([C@@H](C)CO)C(=O)c2cc(NC(=O)Nc3ccc(C(F)(F)F)cc3)ccc2O1,-88,112,.,108,115,.,?
O=C(Nc1ccc(C(F)(F)F)cc1)Nc1ccc2c(c1)[C@H]1C[C@H](CC(=O)N3CCc4ccccc4C3)O[C@@H](CO)[C@H]1O2,.,141,.,96,.,.,103
COc1cccc(-c2ccc3c(c2)O[C@H](CN(C)Cc2cccnc2)[C@H](C)CN([C@@H](C)CO)S3(=O)=O)c1,.,99.6,.,97.1,101.0,63.2,66.1
CCNC(=O)C[C@@H]1CC[C@H]2[C@@H](COc3ccc(NC(=O)Cc4ccccc4)cc3C(=O)N2C)O1,.,105,.,104,.,.,.
N#C[C@@H]1[C@@H](c2ccc(/C=C/c3ccccc3)cc2)[C@@H](CO)N1C(=O)C1CCCC1,.,.,.,/,/,/,/
O=C(C1CC1)N1CCCCN2[C@H](CO)[C@@H](c3ccc(-c4cccc(F)c4)cc3)[C@@H]2C1,.,.,.,/,/,/,/
COc1ccc(NC(=O)Nc2ccc3c(c2)C(=O)N([C@H](C)CO)C[C@@H](C)[C@H](CN(C)C(=O)C2CCCCC2)OCCCC[C@H](C)O3)cc1,.,.,.,/,/,/,/
C[C@@H]1CCCCO[C@@H](CN(C)S(=O)(=O)c2ccc(Cl)cc2)[C@@H](C)CN([C@@H](C)CO)C(=O)c2cc(NS(=O)(=O)c3ccc(Cl)cc3)ccc2O1,.,.,.,/,/,/,/
O=C(c1ccccn1)N1CC[C@@H]2[C@H]1c1cc(-c3ccccc3F)ccc1N[C@@H]2CO,.,.,.,/,/,/,/
COc1ccc(NC(=O)N(C)C[C@H]2OCCCC[C@H](C)Oc3ccc(NS(=O)(=O)c4c(C)noc4C)cc3C(=O)N([C@H](C)CO)C[C@@H]2C)cc1,.,.,.,/,/,/,/
CCCC(=O)Nc1ccc2c(c1)C(=O)N(C)[C@H]1CC[C@H](CC(=O)NCc3ccccc3Cl)O[C@@H]1CO2,.,.,.,/,/,/,/
COCCNC(=O)C[C@@H]1CC[C@@H](NC(=O)NC2CCCC2)[C@@H](CO)O1,.,/,.,/,/,/,/
C[C@@H]1CCCCO[C@@H](CN(C)S(=O)(=O)c2cccs2)[C@H](C)CN([C@@H](C)CO)C(=O)c2cc(NC(=O)Cc3ccccc3)ccc2O1,.,.,.,/,/,/,/
SMILES,Pf Dd2 inh,T cruzi growth-1,C diff growth,T cruzi growth-2,T cruzi growth-3,NIH3T3 tox,3T3 cytotox 2
C[C@H]1CCCCO[C@@H](CN(C)C(=O)NC2CCCCC2)[C@@H](C)CN([C@@H](C)CO)C(=O)c2cc(NC(=O)Nc3ccc(F)cc3)ccc2O1,.,108.9,.,115.0,.,.,.
Cc1noc(C)c1S(=O)(=O)Nc1ccc2c(c1)C(=O)N([C@@H](C)CO)C[C@H](C)[C@@H](CN(C)C(=O)Nc1ccc(C(F)(F)F)cc1)OCCCC[C@H](C)O2,.,125,.,95,111,.,63
C[C@@H]1CN([C@H](C)CO)C(=O)Cc2cc(NC(=O)Nc3ccc(C(F)(F)F)cc3)ccc2O[C@@H]1CN(C)S(=O)(=O)c1cn(C)cn1,.,.,.,/,/,/,/
C[C@H](CO)N1C[C@H](C)[C@@H](CN(C)C(=O)c2cccc(F)c2)Oc2cc(-c3ccncc3)ccc2S1(=O)=O,.,110,.,.,.,.,44
CN(C)C(=O)c1ccc(-c2ccc([C@H]3[C@@H](CO)N4CCCCN(C(=O)C5CCC5)C[C@H]34)cc2)cc1,.,113.3,.,96.5,?,.,.
Cc1cc(C(=O)Nc2cccc3c2O[C@H](CN(C)S(=O)(=O)c2cn(C)cn2)[C@@H](C)CN([C@H](C)CO)C3=O)n(C)n1,.,.,/,/,/,/,/
CC(=O)N(C)C[C@@H]1Oc2cc(C#Cc3ccccc3F)ccc2S(=O)(=O)N([C@H](C)CO)C[C@H]1C,.,.,.,/,/,/,/
CC(C)(O)C#Cc1ccc([C@@H]2[C@H]3CN(Cc4ccccc4F)CCCCN3[C@H]2CO)cc1,.,.,.,/,/,/,/
CN1CCN(C(=O)C[C@H]2C[C@@H]3c4cc(NC(=O)c5ccc6c(c5)OCO6)ccc4O[C@@H]3[C@H](CO)O2)CC1,.,.,/,/,/,/,/
CCCC(=O)N1CC2(CN(S(=O)(=O)CC)C2)c2c(n(C)c3cc(OC)ccc23)[C@H]1CO,.,/,.,/,/,/,/
COc1ccccc1S(=O)(=O)N(C)C[C@@H]1Oc2ncc(-c3ccc(C)cc3)cc2C(=O)N([C@@H](C)CO)C[C@@H]1C,.,.,.,/,/,/,/
COc1cccc(-c2ccc([C@H]3[C@@H](CO)N4CCCCN(S(=O)(=O)c5cccs5)C[C@H]34)cc2)c1,.,.,.,/,/,/,/
C[C@H](CO)N1C[C@H](C)[C@@H](CN(C)S(=O)(=O)c2ccccc2F)Oc2ncc(/C=C/c3ccccc3)cc2C1=O,.,126,.,101,.,.,.
O=C(CN1CCOCC1)N1CCCCN2[C@@H](CO)[C@H](c3ccc(C#Cc4ccccc4)cc3)[C@@H]2C1,.,.,.,/,/,/,/
